The record followed here is PubChem BioAssay (NCATS).

SMILES strings stand for the structures. Where “and” joins values, the source holds several entries; their conditions need not be identical. Equal values may be shown once. A number with no mark means an inactive call. Results filed as inconclusive are left out. Calls of active or inactive are those of the source. Unless noted, calls come from the whole dose curve; as a rule, active = well fitted inhibition curve with a large enough effect; inconclusive = small, poorly fitted or top-dose-only effect; inactive = flat fitted curve, though single readings scatter.

Experiment [1] is described as follows: Drug repurposing screens with cells derived from glioblastoma tumor samples (AID 1345199). For activity, negative = cell killing: % is set by controls: 0 for no effect and ±100 for the full control effect. Note: nearly all actives have a fitted effect of over 40% in size. Note: potency is the fitted concentration of half-maximal effect. As to conditions: GBM patient neurospheres viability, ATP luminescence, 48 h. An outline of the steps:
(§1)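 Four patient lines of CD133+ GBM neurospheres were screened at several concentrations; hits were retested in those lines plus three slower-growing GBM lines, using 48-hour treatment and ATP-based viability.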

Experiment [2] has as its system astro (control astrocytes). The description is as above. Conditions: viability, ATP luminescence, 48 h; series mostly up to 45.9 µM. Put shortly:
as §1

Experiment [3] has as its target Nuclear receptor subfamily 1 group I member 2 (Rattus norvegicus) (UniProt Q9R1A7). The experiment is described as follows: qHTS assay for small molecule activators of the rat pregnane X receptor (rPXR) signaling pathway (AID 651751; call rule not given here; note: 0% is about no effect). Conditions: rPXR reporter cells, luciferase (One-Glo), 24 h. A general note: Quantitative high-throughput screening tests each substance at several concentrations.

The nature of experiment [4]: qHTS assay for small molecule activators of the human pregnane X receptor (PXR) signaling pathway (AID 720659; call rule not given here; note: 0% is about no effect). Conditions: DPX-2 HepG2 CYP3A4-luciferase, 24 h; series mostly up to 92.3 µM.
The mark [5] stands for this setting: at 45.9 µM (top of the series), tumour line B.
Setting [6] is: at 45.9 µM (top of the series), tumour line D.
Setting [7] is: at 46 µM (top of the series), tumour line A.
Setting [8] is: at 46.1 µM (top of the series), tumour line C.
[9] abbreviates: at 20 µM (top of the series), tumour line C.
The mark [10] stands for this setting: at 21.2 µM (top of the series), tumour line B.
The mark [11] stands for this setting: at 21.2 µM (top of the series), tumour line D.
Setting [12] is: at 21.3 µM (top of the series), tumour line A.

Sequence of Nuclear receptor subfamily 1 group I member 2 (Rattus norvegicus) (Q9R1A7 whole entry, looked up): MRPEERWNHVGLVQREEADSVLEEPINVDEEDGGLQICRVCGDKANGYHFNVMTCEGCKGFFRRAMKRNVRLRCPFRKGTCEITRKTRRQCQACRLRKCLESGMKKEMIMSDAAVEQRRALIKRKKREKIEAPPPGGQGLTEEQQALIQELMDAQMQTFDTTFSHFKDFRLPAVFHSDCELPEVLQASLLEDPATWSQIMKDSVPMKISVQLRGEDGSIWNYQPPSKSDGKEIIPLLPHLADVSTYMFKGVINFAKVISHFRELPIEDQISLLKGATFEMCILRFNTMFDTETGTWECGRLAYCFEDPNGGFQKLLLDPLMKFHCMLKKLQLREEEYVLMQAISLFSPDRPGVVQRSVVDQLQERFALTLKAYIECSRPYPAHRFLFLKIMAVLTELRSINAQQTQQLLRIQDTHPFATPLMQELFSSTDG

As for `O=C(O)c1cc(=O)c2c3nc4ccccc4oc-3cc(=O)c2[nH]1`, the activity, negative = cell killing in experiment [1] (setting [5]) was -7.08%; in experiment [1] (setting [6]) it was -5.52%; in experiment [1] (setting [7]) it was -20.9%; in experiment [1] (setting [8]), -22.4%. In addition, the Potency result in experiment [2] is “inactive”.

Turning to `CC1=C(/C=C/C(C)=C/C=C/C(C)=C/C=C/C=C(C)/C=C/C=C(C)/C=C/C2=C(C)CCCC2(C)C)C(C)(C)CCC1`, the activity, negative = cell killing in experiment [1] (setting [5]) was -10.1%; in experiment [1] (setting [6]) it was -14.5%; in experiment [1] (setting [7]), -34.5%; in experiment [1] (setting [8]) it was 5.35%. The Potency result in experiment [2] is “inactive”.

`OCCO[C@@H]1[C@@H](O)[C@H](O)[C@@H](CO)O[C@@H]1O`: the activity, negative = cell killing was -12.3% in experiment [1] (setting [5]), -11.5% in experiment [1] (setting [6]), -14.9% in experiment [1] (setting [7]) and -19.4% in experiment [1] (setting [8]). The Potency entry in experiment [2] was “inactive”.

In the case of `CC(=O)N(CC(C)C(=O)O)c1c(I)cc(I)c(N)c1I` (centres undefined), the activity, negative = cell killing in experiment [1] (setting [9]) is -1.12%; in experiment [1] (setting [10]) it was -5.01%; in experiment [1] (setting [11]), -13.7%; in experiment [1] (setting [12]), -23.8%. For the same molecule, the Potency entry in experiment [2] is “inactive”.

For the molecule `COc1ccc(C[C@@H](C)NC[C@H](O)c2ccc(O)c(NC=O)c2)cc1`, the activity, negative = cell killing in experiment [1] (setting [5]) is -17.2%; in experiment [1] (setting [6]) it was 5.61%; in experiment [1] (setting [8]), -20.1%. The Potency in experiment [1] (tumour line A) is 12.6 µM (active). Besides, the Potency result in experiment [2] was “inactive”.

Turning to `CCCCCCCCCCCCCCCC(=O)OCC(COC(=O)CCCCCCCCCCCCCCC)OC(=O)CCCCCCCCCCCCCCC`, the activity, negative = cell killing in experiment [1] (setting [5]) was -15.6%; in experiment [1] (setting [6]), -3.31%; in experiment [1] (setting [7]), -22.2%; in experiment [1] (setting [8]), -9%. Further, the Potency result in experiment [2] was “inactive”.

In the case of `CCCC(=O)Nc1ncnc2c1ncn2[C@@H]1O[C@@H]2COP(=O)(O)O[C@H]2[C@H]1OC(=O)CCC`, the activity, negative = cell killing is -14.5% in experiment [1] (setting [5]), -5% in experiment [1] (setting [6]), -18.2% in experiment [1] (setting [7]) and -13.8% in experiment [1] (setting [8]). Also, the Potency entry in experiment [2] was “inactive”.

Take `CC[C@H]1OC(=O)[C@H](C)[C@@H](O[C@H]2C[C@@](C)(OC)[C@@H](O)[C@H](C)O2)[C@H](C)[C@@H](O[C@@H]2O[C@H](C)C[C@H](N(C)C)[C@H]2O)[C@](C)(O)C[C@@H](C)/C(=N\OCOCCOC)[C@H](C)[C@@H](O)[C@]1(C)O`: the activity, negative = cell killing in experiment [1] (setting [9]) was -5.57%; in experiment [1] (setting [10]), -9.58%; in experiment [1] (setting [11]) it was -24%; in experiment [1] (setting [12]), -24.2%. In experiment [2], the Potency result was “inactive”.

As for `Cc1ccccc1OCC(O)CNCCOc1ccc(C(N)=O)cc1` (centres undefined), the activity, negative = cell killing was 6.35% in experiment [1] (setting [5]), -24% in experiment [1] (setting [6]) and -1.19% in experiment [1] (setting [8]). Also, the Potency in experiment [1] (tumour line A) was 17.8 µM (active). In experiment [2], the Potency entry was “inactive”.

As to `C=C(NC(=O)C(=C)NC(=O)c1csc(C2=N[C@@H]3c4csc(n4)[C@H]4NC(=O)c5csc(n5)[C@H]([C@](C)(O)[C@@H](C)O)NC(=O)[C@H]5CSC(=N5)C(=CC)NC(=O)C([C@@H](C)O)NC(=O)c5csc(n5)[C@]3(CC2)NC(=O)[C@H](C)NC(=O)C(=C)NC(=O)[C@H](C)NC(=O)C([C@@H](C)CC)NC2C=Cc3c([C@H](C)O)cc(nc3C2O)C(=O)O[C@@H]4C)n1)C(N)=O` (some centres undefined), the activity, negative = cell killing in experiment [1] (setting [9]) was -17.2%. In addition, the results for the Potency in experiment [1] (tumour line A), in experiment [1] (tumour line B) and in experiment [1] (tumour line D) were 11.2 µM (active), 14.1 µM (active) and 14.1 µM (active), respectively. Moreover, in experiment [2], the Potency entry is “inactive”.

Take `CC[N+](C)(C)Cc1ccccc1Br`: the activity, negative = cell killing was -2.45% in experiment [1] (setting [9]), 0.866% in experiment [1] (setting [10]), -1.19% in experiment [1] (setting [11]) and -11% in experiment [1] (setting [12]). Also, the Potency entry in experiment [2] was “inactive”.

With `C[C@H](CCC(=O)O)[C@H]1CC[C@H]2[C@@H]3[C@H](O)C[C@@H]4C[C@H](O)CC[C@]4(C)[C@H]3CC[C@]12C`, the activity, negative = cell killing in experiment [1] (setting [9]) was 0.416%; in experiment [1] (setting [10]) it was 1.96%; in experiment [1] (setting [11]), 6.12%; in experiment [1] (setting [12]) it was -15.4%. Besides, the Potency result in experiment [2] is “inactive”.

With `CC1(C)S[C@@H]2[C@H](NC(=O)Cc3ccccc3)C(=O)N2[C@H]1C(=O)O`, the activity, negative = cell killing in experiment [1] (setting [5]) is -9.27%; in experiment [1] (setting [6]), -18.5%; in experiment [1] (setting [7]) it was -18.5%; in experiment [1] (setting [8]) it was -5.88%. In addition, the Potency result in experiment [2] is “inactive”.

For `CC1(C)S[C@@H]2[C@H](NC(=O)[C@@H](NC(=O)N3CCNC3=O)c3ccccc3)C(=O)N2[C@H]1C(=O)O`, the activity, negative = cell killing in experiment [1] (setting [9]) is -8.8%; in experiment [1] (setting [10]), -3.93%; in experiment [1] (setting [11]) it was -6.96%; in experiment [1] (setting [12]), -17.7%. In addition, the Potency result in experiment [2] was “inactive”.

For the molecule `COC(F)(F)C(Cl)Cl`, the figures for the activity, negative = cell killing in experiment [1] (setting [5]), in experiment [1] (setting [6]) and in experiment [1] (setting [7]) were -7.55%, -1.1% and -22%, respectively. In experiment [2], the Potency result was “inactive”.

`CO[C@H]1C=CO[C@@]2(C)Oc3c(C)c(O)c4c(O)c(c5c(nc6cc(C)ccn65)c4c3C2=O)NC(=O)/C(C)=C\C=C[C@H](C)[C@H](O)[C@@H](C)[C@@H](O)[C@@H](C)[C@H](OC(C)=O)[C@@H]1C`: the activity, negative = cell killing is -10.2% in experiment [1] (setting [5]), -26.2% in experiment [1] (setting [6]) and -2.47% in experiment [1] (setting [8]). For the same molecule, the Potency result in experiment [2] was “inactive”.

Consider `CC(O)CO` (centres undefined), for which the activity, negative = cell killing is 0.179% in experiment [1] (setting [5]), 10.5% in experiment [1] (setting [6]), -19.9% in experiment [1] (setting [7]) and -8.89% in experiment [1] (setting [8]). The Potency result in experiment [2] was “inactive”. Moreover, in experiment [3], the max response was -2.73% and 0.891%. The call in experiment [4] was inactive.

In the case of `O=C(COc1ccc(Cl)cc1)OCCNC12CC3CC(CC(C3)C1)C2`, the activity, negative = cell killing in experiment [1] (setting [5]) was -5.61%; in experiment [1] (setting [6]) it was -18.7%; in experiment [1] (setting [8]) it was -2.27%. Moreover, the Potency result in experiment [2] is “inactive”.

For `C/C1=C2N=C(/C=C3N=C(/C(C)=C4\[N-][C@@](C)([C@@H]5N=C1[C@](C)(CCC(=O)NCC(C)OP(=O)(O)O[C@H]1[C@@H](O)[C@@H](n6cnc7cc(C)c(C)cc76)O[C@@H]1CO)[C@H]5CC(N)=O)[C@@](C)(CC(N)=O)[C@@H]4CCC(N)=O)[C@@](C)(CC(N)=O)[C@@H]\3CCC(N)=O)C(C)(C)[C@@H]/2CCC(N)=O.CC(=O)O.[Co]` (some centres undefined), the activity, negative = cell killing in experiment [1] (setting [5]) is -15.2%; in experiment [1] (setting [6]), -26.7%; in experiment [1] (setting [7]), -29%. The Potency result in experiment [2] was “inactive”.

For `CC1(C)S[C@@H]2[C@H](NC(=O)C(N)c3ccccc3)C(=O)N2[C@H]1C(=O)OC1OC(=O)c2ccccc21` (some centres undefined), the activity, negative = cell killing is -5.29% in experiment [1] (setting [9]), -22.1% in experiment [1] (setting [10]) and -10.3% in experiment [1] (setting [11]). Moreover, the Potency entry in experiment [2] was “inactive”.

As for `CC1=C(/C=C/C(C)=C/C=C/C(C)=C/C=C/C=C(C)/C=C/C=C(C)/C=C/C2=C(C)C(=O)CCC2(C)C)C(C)(C)CCC1=O`, the activity, negative = cell killing is -0.298% in experiment [1] (setting [5]), 9.62% in experiment [1] (setting [6]) and -24.8% in experiment [1] (setting [8]). Besides, the Potency entry in experiment [2] is “inactive”.

For the molecule `C[C@H]1C[C@H]2[C@@H]3CCC4=CC(=O)C=C[C@]4(C)[C@@]3(F)[C@@H](O)C[C@]2(C)[C@@]1(O)C(=O)CO`, the activity, negative = cell killing in experiment [1] (setting [5]) was -16%; in experiment [1] (setting [6]), -25%; in experiment [1] (setting [7]) it was -24.5%. Moreover, the Potency entry in experiment [2] was “inactive”.

For `CC[N+](CC)(CC)CCC(O)(c1ccccc1)C1CCCCC1` (centres undefined), the activity, negative = cell killing in experiment [1] (setting [9]) is 3.9%; in experiment [1] (setting [10]), -4.74%; in experiment [1] (setting [11]), 0.449%. Further, the Potency entry in experiment [2] is “inactive”.
